Measured values published in PubChem BioAssay (EPA / NIEHS).
Records with an inconclusive call do not appear. Calls of active or inactive are those of the source. Rule for the calls, unless noted: active = hit-call score of the fitted dose curve at least 0.9, where 1 is the maximum; inactive = score below 0.9.

Columns and labels:
[1] = UKN4_HCS_LUHMES_neurite_outgrowth: University of Konstanz (UKN) Leist Lab Neurite Outgrowth Assay in human LUHMES cells (UKN4) (AID 2284206); conditions: actives raise or lower the signal
Summary of the method: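 Day 0 switch to differentiation medium; day 2 replate (30000 cells/well) without cAMP and GDNF; compounds added 30 min–2 h later. At 23.5 h, 30 min calcein-AM/H-33342 live stain, then imaging.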

[2] = IUF_NPC1b_proliferation_BrdU_72hr: Leibniz Research Institute for Environmental Medicine (IUF) 72-hour Neural Progenitor Cell Bromodeoxyuridine (BrdU) Proliferation Assay (NPC1b) (AID 2284207)
Summary of the method: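 BrdU luminescence ELISA quantified DNA synthesis over the last 16 h of a 72 h exposure, fitted against DMSO. Primary hNPC spheres from gestational week 16-19 cortex grown with EGF/FGF at 37C, pH 7.2-7.6.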

[3] = IUF_NPC1a_proliferation_area_72hr: Leibniz Research Institute for Environmental Medicine (IUF) 72-hour Neural Progenitor Cell Proliferation Area Assay (NPC1a) (AID 2284208)
Summary of the method: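 Measured in 3D suspension: each well held one primary hNPC sphere grown with EGF and FGF at pH 7.2-7.6. Compound stayed on for 72 h, then area was imaged; spheres lacking growth factors defined reduced proliferation.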

[4] = IUF_NPC1_viability_72hr: Viability Assessment at 72 hours in the Leibniz Research Institute for Environmental Medicine (IUF) Neural Progenitor Cell Proliferation Assay (NPC1) (AID 2284209)
Summary of the method: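 hNPC spheres, 1/well, EGF+FGF medium, 37C/5% CO2; dosed day 0, 72 h, no re-dosing. Resazurin reduction (alamar blue) fluorescence; DMSO = negative control/baseline; growth-factor-free wells as positive control.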

[5] = CCTE_Mundy_HCI_Cortical_Synap_Neur_Matur_NeuriteSpotCountPerNeuriteLength: CCTE's Synaptogenesis and Neurite Maturation Assay in rat cortical cells for Neurite Spot Count per Neurite Length, Mundy Lab (AID 2284210)
Summary of the method: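 Rat primary cortical cultures, AraC added at DIV 5 to suppress glia; chemical exposure from DIV 7 to DIV 12. Fixed cells stained for MAP2 and synaptophysin plus Hoechst; synaptophysin puncta per neurite length quantified by high-content imaging, relative to DMSO.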

[6] = CCTE_Mundy_HCI_Cortical_Synap_Neur_Matur_BPCount: CCTE's Synaptogenesis and Neurite Maturation Assay in rat cortical cells for Branch Point Count, Mundy Lab (AID 2284211)
Summary of the method: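 Rat primary cortical cultures, AraC added DIV 5; chemicals dosed DIV 7 through DIV 12. Fixed cells stained for MAP2, synaptophysin and Hoechst; neurite branch points counted by automated high-content imaging, fitted relative to DMSO.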

[7] = CCTE_Mundy_HCI_Cortical_NOG_NeuriteCount: CCTE's Neurite Outgrowth Assay in rat cortical cells for Neurite Count, Mundy Lab (AID 2284212);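 note: cells fixed about two days after chemical exposure began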
Summary of the method: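 Neurite number per cell from high-content imaging of betaIII-tubulin immunostaining, with Hoechst nuclear counterstain.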

[8] = CCTE_Mundy_HCI_Cortical_NOG_NeuriteLength: CCTE's Neurite Outgrowth Assay in rat cortical cells for Neurite Length, Mundy Lab (AID 2284213);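 note: neurites imaged about 48 to 50 h after chemical exposure began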
Summary of the method: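 Neurite length was read by high-content imaging of βIII-tubulin-labelled neurites in rat primary cortical cultures. Activity was fitted relative to DMSO.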

[9] = CCTE_Mundy_HCI_Cortical_Synap_Neur_Matur_NeuriteLength: CCTE's Synaptogenesis and Neurite Maturation Assay in rat cortical cells for Neurite Length, Mundy Lab (AID 2284214)
Summary of the method: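 Rat cortical neurons, AraC at DIV 5; compound + media change DIV 7, end DIV 12 (288.33 h). Fix, MAP2/synaptophysin/Hoechst immunostain, automated HCI of neurite length vs DMSO.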

[10] = CCTE_Mundy_HCI_Cortical_Synap_Neur_Matur_SynapseCount: CCTE's Synaptogenesis and Neurite Maturation Assay in rat cortical cells for Synapse Count, Mundy Lab (AID 2284218)
Summary of the method: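 Primary rat cortical culture; AraC DIV 5 to arrest glia; compound + media change DIV 7; terminated DIV 12. PFA/Hoechst fix, anti-MAP2 + anti-synaptophysin immunostain; HCI synapse count/neuron; DMSO = baseline.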

[11] = CCTE_Mundy_HCI_hN2_NOG_NeuriteCount: CCTE's Neurite Outgrowth Assay in human hN2 cells for Neurite Count, Mundy Lab (AID 2284219; active = hit-call score of the fitted dose curve at least 0.9, where 1 is the maximum)
Summary of the method: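 In this morphology assay, hNP1-derived neurons received test chemical 2 h post-plating and were fixed two days later in warm paraformaldehyde/sucrose containing Hoechst 33342. Neurites, labelled by rabbit anti-βIII-tubulin (1:800) and Alexa Fluor-488 (1:500), were counted automatically.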

[12] = CCTE_Mundy_HCI_hN2_NOG_NeuriteLength: CCTE's Neurite Outgrowth Assay in human hN2 cells for Neurite Length, Mundy Lab (AID 2284220; active = hit-call score of the fitted dose curve at least 0.9, where 1 is the maximum)
Summary of the method: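 Read-out is neurite length from high-content imaging of βIII-tubulin/Alexa Fluor-488-labelled neurons, referenced to DMSO controls.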

[13] = CCTE_Mundy_HCI_hN2_NOG_NeuronCount: CCTE's Neurite Outgrowth Assay in human hN2 cells for Neuron Count, Mundy Lab (AID 2284221; active = hit-call score of the fitted dose curve at least 0.9, where 1 is the maximum)
Summary of the method: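 Read-out is the number of betaIII-tubulin-positive neurons imaged by automated high-content analysis, with DMSO as negative control.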

[14] = CCTE_Mundy_HCI_Cortical_Synap_Neur_Matur_NeuriteCount: CCTE's Synaptogenesis and Neurite Maturation Assay in rat cortical cells for Neurite Count, Mundy Lab (AID 2284222)
Summary of the method: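 Rat primary cortical cells; AraC added at DIV 5, chemicals dosed with media change at DIV 7 through DIV 12. MAP2/synaptophysin/Hoechst immunostaining, high-content imaging of neurite number; fitted relative to DMSO.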

[15] = CCTE_Mundy_HCI_Cortical_Synap_Neur_Matur_CellBodySpotCount: CCTE's Synaptogenesis and Neurite Maturation Assay in rat cortical cells for Cell Body Spot Count, Mundy Lab (AID 2284223)
Summary of the method: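 Chemicals were applied to AraC-treated rat primary cortical cells at DIV 7 and measured at DIV 12. Fixed cells were labelled for MAP2, synaptophysin and nuclei, and high-content imaging gave cell body synaptophysin spot counts per neuron relative to DMSO.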

[16] = UKN4_HCS_LUHMES_cell_viability: Viability Assessment in the University of Konstanz (UKN) Leist Lab Neurite Outgrowth Assay in human LUHMES cells (UKN4) (AID 2284232)
Summary of the method: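 Fluorescence intensity from high-content imaging of Hoechst H-33342/calcein-AM-stained cells served as the viability read-out. Human LUHMES precursors were differentiated 2 days, replated and treated 24 h; curves were fitted bidirectionally against DMSO.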

[17] = UKN2_HCS_IMR90_cell_viability: Viability Assessment in the University of Konstanz (UKN) Leist Lab Neural Crest Cell Migration Assay in human induced IMR90 Pluripotent Stem Cells (UKN2) (AID 2284233);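 note: viability of neural crest cells differentiated from IMR90 iPSC measured by calcein-AM fluorescence imaging; cells exposed to compound for 24 h after a 24 h migration phase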
Summary of the method: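 Neural crest cells derived from IMR90 iPSC migrate into a stopper-free zone for 24 h in EGF/FGF medium, then are exposed to compound for 24 h. Viability assessed by calcein-AM and Hoechst staining with high-content imaging, fitted bidirectionally versus DMSO.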

[18] = CCTE_Mundy_HCI_Cortical_NOG_BPCount: CCTE's Neurite Outgrowth Assay in rat cortical cells for Branch Point Count, Mundy Lab (AID 2284237);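 note: branch points counted about two days after chemical exposure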
Summary of the method: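 Measured 50.33 h after dosing, this morphology endpoint uses rat primary cortical cultures labelled for betaIII-tubulin. Branch points are quantified by high-content imaging, with DMSO as negative control and baseline.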

[19] = CCTE_Mundy_HCI_hNP1_Casp3_7: CCTE's Caspase-Glo 3/7 Assay in human neuroprogenitor cells for Apoptosis, Mundy Lab (AID 2284240)
Summary of the method: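 Luminescent caspase-3/7 readout, 26.5 h post-dose, in human neural progenitor cells from WA09 embryonic stem cells. Cells grew 40–44 h at 37 °C, 5% CO2 before chemical addition. Activity analysed as signal increase over DMSO baseline.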

[20] = CCTE_Mundy_HCI_Cortical_Synap_Neur_Matur_NeuronCount: CCTE's Synaptogenesis and Neurite Maturation Assay in rat cortical cells for Neuron Count, Mundy Lab (AID 2284242; active = hit-call score of the fitted dose curve at least 0.9, where 1 is the maximum;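 note: hits reduce neuron count versus DMSO baseline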)
Summary of the method: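 Neuron number was scored by automated high-content imaging of Hoechst- and MAP2-labelled rat primary cortical cells. Glial growth was arrested with AraC at DIV 5, compounds were applied from DIV 7, and cultures ended at DIV 12.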

[21] = IUF_NPC2a_radial_glia_migration_120hr: Leibniz Research Institute for Environmental Medicine (IUF) 120-hour Neural Progenitor Cell Migration Assay for Radial Glia Migration (NPC2a) (AID 2284298)
Summary of the method: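 Exposure of 0.3 mm primary hNPC spheres runs day 0 to 120 h with a half-volume medium change at day 3. Fixed cells get Hoechst staining; high-content analysis of nuclear positions yields radial glia migration distance per well, compared against DMSO controls.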

[22] = IUF_NPC2a_radial_glia_migration_72hr: Leibniz Research Institute for Environmental Medicine (IUF) 72-hour Neural Progenitor Cell Migration Assay for Radial Glia Migration (NPC2a) (AID 2284299)
Summary of the method: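 Primary hNPC spheres, fetal brain GW 16-19, on PDL/laminin; DMEM/F12 3:1 + 1% N2. Compound dosed day 0, 7 conc. + SC, half-medium refresh day 3. 72 h brightfield, migration distance core-to-front (um), 4 directions averaged.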

[23] = IUF_NPC3_neuronal_differentiation_120hr: Leibniz Research Institute for Environmental Medicine (IUF) 120-hour Neuronal Differentiation Assay (NPC3) (AID 2284301)
Summary of the method: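 Human fetal (GW 16-19) neural progenitor spheres (0.3 mm) plated on poly-D-lysine/laminin in N2 differentiation medium, exposed 120 h at 37C with half-medium renewal day 3; 7 concentrations. TUBB3+ cells as % of Hoechst nuclei, CNN-identified; DMSO baseline.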

[24] = IUF_NPC4_neurite_length_120hr: Leibniz Research Institute for Environmental Medicine (IUF) 120-hour Neuronal Morphology Assay for Neurite Length (NPC4) (AID 2284302)
Summary of the method: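 Human fetal neural progenitor spheres (0.3 mm) plated on poly-D-lysine/laminin in N2 differentiation medium, exposed from day 0 for 120 h with half-medium refresh at day 3, 37C. Mean neurite length (um) of TUBB3-positive neurons from skeletonized immunostaining images; DMSO ≤0.1%.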

[25] = IUF_NPC5_oligodendrocyte_differentiation_120hr: Leibniz Research Institute for Environmental Medicine (IUF) 120-hour Oligodendrocyte Differentiation Assay (NPC5) (AID 2284304; active = hit-call score of the fitted dose curve at least 0.9, where 1 is the maximum;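 note: primary human fetal neural progenitor spheres plated to migrate and differentiate; share of O4-positive cells among Hoechst nuclei found by CNN image analysis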)
Summary of the method: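 After plating on poly-D-lysine/laminin, fetal-derived hNPC spheres differentiated for 120 h at 37C in compound-containing N2 medium, refreshed by half on day 3. O4 immunostaining over Hoechst nuclei in the migration zone gave oligodendrocyte percentage relative to DMSO.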

[26] = IUF_NPC4_neurite_area_120hr: Leibniz Research Institute for Environmental Medicine (IUF) 120-hour Neuronal Morphology Assay for Neurite Area (NPC4) (AID 2284305; active = hit-call score of the fitted dose curve at least 0.9, where 1 is the maximum)
Summary of the method: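 Human fetal neural progenitor spheres (0.3 mm) plated on poly-D-lysine/laminin in N2 differentiation medium, exposed 120 h (7 concentrations, DMSO ≤0.1%, half-medium refresh day 3). Fixed, TUBB3 immunostained; mean neurite area per neuron by Omnisphero skeletonization.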

[27] = IUF_NPC2-5_cytotoxicity_120hr: Cytotoxicity Assessment at 120 hours in the Leibniz Research Institute for Environmental Medicine (IUF) Neural Progenitor Cell Migration and Differentiation Assay (NPC2-5) (AID 2284307; active = hit-call score of the fitted dose curve at least 0.9, where 1 is the maximum)
Summary of the method: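 Membrane-integrity loss is quantified by LDH in supernatant after five days of exposure of migrating, differentiating human fetal NPC spheres; seven serially diluted concentrations are tested with DMSO kept at or below 0.1%.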

[28] = IUF_NPC2-5_cell_number_120hr: Cell Number Assessment at 120 hours in the Leibniz Research Institute for Environmental Medicine (IUF) Neural Progenitor Cell Migration and Differentiation Assay (NPC2-5) (AID 2284308);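 note: count of Hoechst-stained nuclei in migration zone around plated human neural progenitor spheres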
Summary of the method: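 Seven-point serial dilutions plus solvent control were applied to plated 0.3 mm hNPC spheres at differentiation start, with medium half-replaced at day 3. Nuclei positive for Hoechst in the migration zone were enumerated at 120 h.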

[29] = IUF_NPC2-5_viability_120hr: Viability Assessment at 120 hours in the Leibniz Research Institute for Environmental Medicine (IUF) Neural Progenitor Cell Migration and Differentiation Assay (NPC2-5) (AID 2284312)
Summary of the method: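 Human fetal neural progenitor spheres (0.3 mm) plated on poly-D-lysine/laminin in N2 differentiation medium, exposed 120 h with half-medium refresh at day 3. Viability by alamar blue resazurin fluorescence; 7 concentrations, DMSO max 0.1%.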

[30] = IUF_NPC1_cytotoxicity_72hr: Cytotoxicity Assessment at 72 hours in the Leibniz Research Institute for Environmental Medicine (IUF) Neural Progenitor Cell Proliferation Assay (NPC1) (AID 2284332; active = hit-call score of the fitted dose curve at least 0.9, where 1 is the maximum;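 note: rising LDH signal means more cytotoxicity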)
Summary of the method: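 Spheres of primary human neural progenitors are plated one per well on day 0 in growth-factor medium and dosed at once. After three days at 37C, supernatant LDH is measured fluorimetrically via resazurin reduction.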

Measured: AC50

Brc1ccc(Oc2ccc(Br)cc2Br)c(Br)c1
active: [1] 21.8 µM | [5] 4.11 µM | [6] 3.98 µM | [7] 23.6 µM | [8] 25.2 µM | [9] 4.59 µM | [10] 8.79 µM | [11] 8.93 µM | [12] 8.87 µM | [13] 4.6 µM | [14] 5.14 µM | [16] 41.5 µM | [18] 25.6 µM | [20] 7.42 µM | [25] 10.4 µM
inactive: all other assays above
